Screening results from PubChem BioAssay.
NadD block – NadD (S. aureus) enzyme inhibition; purified NadD enzyme, colorimetric absorbance read-out; inhibition, % at 20 µM; 0.78% of 360,000 active; AID 602399; in the data active = inhibition above about 26%
TAG inh – triacylglycerol accumulation inhibition; H9c2 cells, Nile Red lipid (TAG) fluorescence; cells loaded with 200 µM oleic acid; 0.66% of 230,000 active; inhibition, % at 12.5 µM; AID 651582;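 active = pattern-corrected inhibition of lipid staining of at least 50% with the nuclear-stain viability signal not falling by more than 50%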
MPTP inh – blocks calcium-induced mitochondrial swelling; isolated mouse mitochondria, Ca2+ swelling absorbance, 30 min; inhibition, % at 10 µM; 1.4% of 360,000 active; AID 602449;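 active = inhibition of 50% or more, scaled per plate between neutral and stimulator controls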
aDG glyco up – increases alpha dystroglycan glycosylation. Pro5-aDG cells, alpha-DG glycosylation AlphaScreen (IIH6); 0% Pro5, 100% B10-LARGE cell signal. activation, % at 10 µM. 0.22% of 360,000 active. AID 624168;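 active = activation of at least 8% versus controls, or a plate z-score of at least 8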;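 note: Pro5 are CHO cells carrying HIG-tagged alpha-DG that lacks glycosylation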
MPTP counter – mitochondrial membrane potential, counter-screen; shares compounds with MPTP inh; isolated mitochondria, Rhodamine 123 fluorescence; inhibition, % at 10 µM; 78% of 5,000 active; AID 624504; in the data active = inhibition above about 22%
MPTP abs DR – dose response confirmation of mitochondrial permeability transition pore inhibitors; 58% of 780 active; AID 651561; isolated mitochondria swelling, absorbance; shares compounds with MPTP inh; IC50, µM; in the data active = IC50 below about 20 µM
MPTP counter DR – counter-screen for mitochondrial permeability transition pore inhibitors, dose response; shares compounds with MPTP inh; isolated mitochondria counterscreen, fluorescence read-out; IC50, µM; 49% of 780 active; AID 651564; in the data active = IC50 below about 80 µM
Of the large screens only hits and unclear results are named; the others gave an inactive call (follow-up assays come after a bar, where shown). Compounds with a hit are over-represented: about 2.7% of the library has one in this group of screens.

Cc1c(OCC(=O)N2CCC(C(=O)NCCCC(=O)O)CC2)ccc2c1oc(=O)c1ccccc12	none (no result: TAG inh)
CCOC(=O)N(CC)OC(=O)Nc1ccc(Cl)cc1	MPTP inh 57.4 (no result: TAG inh) | MPTP counter 63.4
Oc1ccccc1C=NNC(=S)Nc1ccc(F)cc1	MPTP inh 62.6 | MPTP counter 71.4
N#CCCCc1cn(-c2nc3ccccc3s2)nn1	none (no result: TAG inh)
O=c1[nH]c(C(Cl)(Cl)Cl)nc2ccc3ccccc3c12	none (no result: TAG inh)
O=[N+]([O-])c1ccc(Cl)c(NC2=NCCCCC2)c1	none (no result: TAG inh)
CCN(CC)CC(O)CNc1ccnc2c(Cl)ccc(Cl)c12 (configuration not stated)	none
N#C/C(=N\Nc1ccc(S(=O)(=O)N2CCCCC2)cc1)C(N)=S	MPTP inh 78.9 (no result: TAG inh) | MPTP counter 78.5
CC1(C)Cc2c(cnn2-c2cccc(F)c2)C(NC(=O)CSc2ccccn2)C1 (configuration not stated)	none (no result: TAG inh)
O=[N+]([O-])c1ccc2nc(-c3ccc(Cl)cc3)n(OCc3ccccc3)c2c1	MPTP inh 88.8 (no result: TAG inh) | MPTP counter 93.6
O=C1Nc2c(Br)cccc2C1=O	none
CCc1ccc(CN(C)C(=O)c2cc(COc3cc(C)c(Cl)c(C)c3)on2)nc1	none (no result: TAG inh)
C=CC(=O)Nc1cccc(N(C)c2ccnc(Nc3ccc(N4CCN(C)CC4)cc3)n2)c1	MPTP inh 102 | MPTP counter 93
O=C(Nc1ccc2nc(C(F)(F)F)[nH]c2c1)[C@@H]1O[C@H](CO)[C@@H](O)[C@H]1O	none
Cc1ccccc1NC(=O)c1sc(NC(=O)COc2ccccc2)c(C#N)c1C	MPTP inh 54.2 (no result: TAG inh) | MPTP counter 75.4
CN(C)CCCNC(=O)CCc1nc2ccccc2c(=O)[nH]1	MPTP inh 73.5 (no result: TAG inh) | MPTP counter inactive | MPTP abs DR inactive | MPTP counter DR inactive
COc1cc2nc(SCc3ccc(C(F)(F)F)cc3)n(Cc3cccs3)c(=N)c2cc1OC	none (no result: TAG inh)
Cc1ccc(Sc2cc(NCCCO)c([N+](=O)[O-])c3nonc23)cc1	MPTP inh 72 | MPTP counter 34
Cc1ccc2nc(SC(C(=O)Nc3ccc(F)cc3)c3ccccc3)[nH]c2c1 (configuration not stated)	MPTP inh 76.6 (no result: TAG inh) | MPTP counter 86.1
Cc1ccc(C)c(NC(=O)C(Sc2nc3ccc(C)cc3[nH]2)c2ccccc2)c1 (configuration not stated)	MPTP inh 84.5 | MPTP counter 92.0
Cc1cc(C)n(-c2ccc(NC(=O)C3CCN(Cc4ccccn4)CC3)cc2)n1	none (no result: TAG inh)
COc1cc(-c2cnc3c(NC=O)cc(-c4cccc(C(=O)NCCN(C)C)c4)cn23)cc(OC)c1OC	none
N#C/C(=N\Nc1ccc([N+](=O)[O-])cc1)C(N)=S	MPTP inh 85.8 | MPTP counter 62.0
CSc1ccccc1NC(=O)Nc1ccc(F)c(Cl)c1	MPTP inh 93 (no result: TAG inh) | MPTP counter 75
Cc1n[nH]c(=O)c2c(NC(=O)CSc3nn(-c4ccc(F)cc4)c(=S)s3)oc(C)c12	MPTP inh 87 | MPTP counter 84
COc1ccccc1CNc1nc(NC(C)C)nc2cc(-c3ccccc3)sc12	MPTP inh 75.0 | MPTP counter 100.9
Cc1cccc(NC(=O)Nc2ccc([N+](=O)[O-])cc2)n1	MPTP inh 69 | MPTP counter 54
CCOC(=O)CNNC(=O)Nc1ccc(Cl)c(Cl)c1	MPTP inh 68.8 (no result: TAG inh) | MPTP counter 64.6
CC(C)Cn1c(N)c(C(=O)COC(=O)c2ccc3c(c2)OCCO3)c(=O)n(C)c1=O	none
COc1ccc(OCCOC(=O)c2[nH]c(C)c(C(C)=O)c2C)cc1	MPTP inh 56 | MPTP counter 31
CN(Cc1ccccc1)C(CNS(=O)(=O)c1ccccc1)c1ccccc1 (configuration not stated)	none
CC1CN(S(=O)(=O)c2ccc(C(=O)Nc3nc(-c4cc5ccccc5o4)cs3)cc2)CC(C)O1 (configuration not stated)	MPTP inh 88.0 | MPTP counter inactive | MPTP abs DR inactive | MPTP counter DR <2.5
